Results on four compounds are retold here after PubChem BioAssay (EPA / NIEHS).

Activity calls are given as the source filed them. The calls were made as follows: active = hit-call score of the fitted dose curve at least 0.9, where 1 is the maximum; inactive = score below 0.9.

Read-out in test [1]: Transforming growth factor beta 1 (TGFb1), TGFB1 (gene 7040)
The test can be described thus: BSK_KF3CT_TGFb1: BioMAP Diversity Plus: KF3CT Assay for Transforming growth factor beta 1 (TGFb1) Biomarker Activity (AID 2283072). Conditions: primary human keratinocytes with fibroblasts; actives raise or lower the signal. The gist of the method:
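Human keratinocyte/foreskin fibroblast co-culture; TGF-b1 measured by ELISA 24 h after dosing, fitted bidirectionally versus DMSO. Cytotoxicity checked in parallel cultures by total protein (SRB staining, 560 nm).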

Read-out in test [2]: C-C motif chemokine 2 (Homo sapiens) (UniProt P13500)
The test can be described thus: BSK_KF3CT_MCP1: BioMAP Diversity Plus: KF3CT Assay for Monocyte Chemoattractant Protein 1 (MCP1/CCL2) Biomarker Activity (AID 2283073). Conditions: primary human keratinocytes with fibroblasts; actives raise or lower the signal. The gist of the method: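 KF3CT skin co-culture (keratinocytes/foreskin fibroblasts), 24 h post-dose; MCP-1 by ELISA; gain/loss of signal fit bidirectionally vs DMSO baseline.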

Read-out in test [3]: Matrix Metallopeptidase 9 (MMP9), MMP9 (gene 4318)
The test can be described thus: BSK_KF3CT_MMP9: BioMAP Diversity Plus: KF3CT Assay for Matrix Metallopeptidase 9 (MMP9) Biomarker Activity (AID 2283074).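 As to AC50: MMP9 protein level quantified by ELISA in the co-culture.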 Conditions: primary human keratinocytes with fibroblasts; actives raise or lower the signal. The gist of the method: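 Human keratinocyte and foreskin fibroblast co-culture exposed to chemicals for 24 h; MMP9 biomarker measured by ELISA, bidirectional fitting relative to DMSO; cytotoxicity tracked by SRB total protein staining in parallel cultures.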

Read-out in test [4]: E-selectin (Homo sapiens) (UniProt P16581)
Briefly: BSK_LPS_Eselectin: BioMAP Diversity Plus: LPS Assay for Eselectin Biomarker Activity (AID 2283077). The following applies: primary human HUVEC with PBMC; actives raise or lower the signal. In a few lines: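 ELISA readout of E-selectin, 24 h post-dose, HUVEC + PBMC co-culture (LPS system). Gain or loss of signal vs DMSO baseline, bidirectional fit.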

Test [5] is described as follows: BSK_LPS_SRB: Viability Assessment in the BioMAP Diversity Plus: LPS Assay (AID 2283079).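 Also: total protein by sulforhodamine B absorbance as a cytotoxicity measure; measured one day after compound addition; fitted in both directions against DMSO so loss or gain of signal counts.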 Conditions: primary human HUVEC with PBMC. The gist of the method:
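HUVEC + PBMC co-culture, LPS-stimulated; compound 24 h. 10% TCA fix, 0.1% SRB stain, A560. Bidirectional fit vs DMSO.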

Read-out in test [6]: Interleukin-1 alpha (IL1a), IL1A (gene 3552)
Briefly: BSK_LPS_IL1a: BioMAP Diversity Plus: LPS Assay for Interleukin-1 alpha (IL1a) Biomarker Activity (AID 2283080). The following applies: primary human HUVEC with PBMC; actives raise or lower the signal. In a few lines:
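HUVEC/PBMC co-culture, LPS system; 24 h after dosing; IL-1a by ELISA; gain or loss of signal fitted bidirectionally vs DMSO baseline.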

Read-out in test [7]: Monocyte Chemoattractant Protein-1 (MCP1), CCL2 (gene 6347)
Briefly: BSK_LPS_MCP1: BioMAP Diversity Plus: LPS Assay for Monocyte Chemoattractant Protein-1 (MCP1) Biomarker Activity (AID 2283081).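 As to AC50: secreted MCP-1 protein quantified by ELISA in culture supernatant.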 The following applies: primary human HUVEC with PBMC; actives raise or lower the signal. The gist of the method: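 ELISA read-out of MCP-1 after 24 h chemical dosing of a human umbilical vein endothelial cell/peripheral blood mononuclear cell co-culture stimulated with LPS. Gain or loss of signal fitted relative to DMSO controls.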

Test [8] can be described thus: BSK_LPS_PGE2: BioMAP Diversity Plus: LPS Assay for Prostaglandin E2 (PGE2) Biomarker Activity (AID 2283082). The following applies: primary human HUVEC with PBMC; actives raise or lower the signal. In a few lines: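 HUVEC plus human PBMC co-culture stimulated with LPS; secreted PGE2 quantified by ELISA 24 h after chemical dosing. Activity fitted bidirectionally against DMSO baseline; parallel SRB staining (0.1% SRB after 10% TCA fixation, 560 nm) flags overt cytotoxicity.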

Read-out in test [9]: Macrophage colony-stimulating factor (MCSF), CSF1 (gene 1435)
The test can be described thus: BSK_LPS_MCSF: BioMAP Diversity Plus: LPS Assay for Macrophage colony-stimulating factor (MCSF) Biomarker Activity (AID 2283083). Conditions: primary human HUVEC with PBMC; actives raise or lower the signal. The gist of the method:
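HUVEC + PBMC co-culture (human primary), 24 h post-dose; M-CSF by ELISA; gain/loss of signal fitted bidirectionally vs DMSO baseline.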

Read-out in test [10]: Tissue Factor, F3 (gene 2152)
Briefly: BSK_LPS_TissueFactor: BioMAP Diversity Plus: LPS Assay for Tissue Factor Biomarker Activity (AID 2283084). Conditions: primary human HUVEC with PBMC; actives raise or lower the signal. In a few lines: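 HUVEC/PBMC co-culture, LPS-activated; CD142 ELISA read 24 h post-dose; bidirectional curve fit vs DMSO negative control.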

Read-out in test [11]: Vascular cell adhesion molecule 1 (VCAM1), VCAM1 (gene 7412)
The test can be described thus: BSK_LPS_VCAM1: BioMAP Diversity Plus: LPS Assay for Vascular cell adhesion molecule 1 (VCAM1) Biomarker Activity (AID 2283086). The following applies: primary human HUVEC with PBMC; actives raise or lower the signal. The gist of the method:
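Human umbilical vein endothelial cells co-cultured with PBMC and stimulated with LPS; VCAM-1 measured by ELISA 24 h after dosing. Bidirectional curve fitting against DMSO baseline; cytotoxicity tracked in parallel by SRB total-protein staining.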

Read-out in another test: CD38, CD38 (gene 952)
Briefly: BSK_SAg_CD38: BioMAP Diversity Plus: SAg Assay for CD38 Biomarker Activity (AID 2283087). The following applies: primary human HUVEC with PBMC; actives raise or lower the signal. In a few lines:
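Human HUVEC plus PBMC co-culture stimulated with superantigen; CD38 measured by ELISA 24 h after chemical dosing. Fluorescence read-out, bidirectional fit against DMSO; cytotoxicity tracked in parallel by SRB and Alamar Blue.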

Read-out in test [12]: CD40, CD40 (gene 958)
The test can be described thus: BSK_SAg_CD40: BioMAP Diversity Plus: SAg Assay for CD40 Biomarker Activity (AID 2283088). Conditions: primary human HUVEC with PBMC; actives raise or lower the signal. The gist of the method:
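HUVEC/PBMC co-culture, 24 h post-dose; CD40 by ELISA, fluorescence intensity; bidirectional fit vs DMSO negative control.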

Read-out in the next test: CD69, CD69 (gene 969)
Briefly: BSK_SAg_CD69: BioMAP Diversity Plus: SAg Assay for CD69 Biomarker Activity (AID 2283089).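 As to AC50: cell surface CD69 protein quantified by ELISA with fluorescence detection.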 The following applies: primary human HUVEC with PBMC; actives raise or lower the signal. In a few lines:
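ELISA, fluorescence read-out: CD69 on human umbilical vein endothelial cell + PBMC co-culture, 24 h post-dosing. Gain or loss of signal fitted bidirectionally against DMSO baseline.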

Read-out in test [13]: Monocyte Chemoattractant Protein-1 (MCP1), CCL2 (gene 6347)
The test can be described thus: BSK_SAg_MCP1: BioMAP Diversity Plus: SAg Assay for Monocyte Chemoattractant Protein-1 (MCP1) Biomarker Activity (AID 2283090). The following applies: primary human HUVEC with PBMC; actives raise or lower the signal. The gist of the method:
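MCP-1 levels in the endothelial–PBMC SAg co-culture were quantified by ELISA at 24 h post-dosing; both increases and decreases versus DMSO scored. Cytotoxicity monitored by SRB total protein in parallel cultures.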

Read-out in test [14]: E-selectin (Homo sapiens) (UniProt P16581)
Briefly: BSK_SAg_Eselectin: BioMAP Diversity Plus: SAg Assay for Eselectin Biomarker Activity (AID 2283091). Conditions: primary human HUVEC with PBMC; actives raise or lower the signal. The gist of the method:
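E-selectin ELISA readout at 24 h post-dosing in human umbilical vein endothelial cell/PBMC co-culture; gain or loss of signal fitted relative to DMSO baseline.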

Read-out in test [15]: CD40, CD40 (gene 958)
The test can be described thus: BSK_LPS_CD40: BioMAP Diversity Plus: LPS Assay for CD40 Biomarker Activity (AID 2283076). Conditions: primary human HUVEC with PBMC; actives raise or lower the signal. The gist of the method:
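ELISA readout of CD40 in HUVEC/PBMC co-culture (BSK_LPS system), 24 h post-dosing; bidirectional curve fit, DMSO baseline; parallel SRB total-protein staining for cytotoxicity.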

Read-out in test [16]: Tumor necrosis factor (Homo sapiens) (UniProt P01375)
The test can be described thus: BSK_LPS_TNFa: BioMAP Diversity Plus: LPS Assay for Tumour Necrosis Factor alpha (TNFa) Biomarker Activity (AID 2283085). The following applies: primary human HUVEC with PBMC; actives raise or lower the signal. The gist of the method: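 Human umbilical vein endothelial cells co-cultured with PBMC and stimulated with LPS. TNFa was measured by ELISA 24 h after chemical dosing, fitted bidirectionally relative to DMSO.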

Chain of E-selectin (Homo sapiens) (P16581 whole entry, looked up): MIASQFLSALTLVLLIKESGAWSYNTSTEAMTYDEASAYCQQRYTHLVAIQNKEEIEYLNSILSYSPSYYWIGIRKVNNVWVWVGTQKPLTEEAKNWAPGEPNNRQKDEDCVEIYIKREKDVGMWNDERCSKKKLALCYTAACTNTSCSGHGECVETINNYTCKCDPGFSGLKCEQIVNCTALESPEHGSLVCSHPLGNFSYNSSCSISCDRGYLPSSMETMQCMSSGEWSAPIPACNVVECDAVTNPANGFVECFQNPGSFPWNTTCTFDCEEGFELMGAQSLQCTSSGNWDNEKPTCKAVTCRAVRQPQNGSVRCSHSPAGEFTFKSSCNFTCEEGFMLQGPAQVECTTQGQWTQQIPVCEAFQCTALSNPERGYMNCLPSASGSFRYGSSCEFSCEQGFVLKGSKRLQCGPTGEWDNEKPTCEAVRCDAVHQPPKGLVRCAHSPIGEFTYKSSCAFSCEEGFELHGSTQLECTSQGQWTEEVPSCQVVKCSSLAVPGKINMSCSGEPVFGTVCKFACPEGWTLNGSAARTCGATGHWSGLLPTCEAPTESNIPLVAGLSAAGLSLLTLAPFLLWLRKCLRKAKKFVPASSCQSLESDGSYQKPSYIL
Chain of Tumor necrosis factor (Homo sapiens) (P01375 whole entry, looked up): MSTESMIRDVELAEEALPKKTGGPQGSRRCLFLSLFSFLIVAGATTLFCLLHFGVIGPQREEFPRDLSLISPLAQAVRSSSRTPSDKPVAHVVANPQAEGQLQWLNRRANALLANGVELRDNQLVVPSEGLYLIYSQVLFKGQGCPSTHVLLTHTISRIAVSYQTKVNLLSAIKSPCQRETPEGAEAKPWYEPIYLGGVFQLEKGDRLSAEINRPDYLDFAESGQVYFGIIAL

By AC50 is commonly meant the midpoint of the concentration-response curve, whichever way the signal moves. Take `Cc1nn(C)c(Oc2ccccc2)c1C=NOCc1ccc(C(=O)OC(C)(C)C)cc1`: the outcome in test [1], in [4] and in test [10] was inactive. Moreover, the AC50 in test [2] is 12.7 µM (active); in test [3], 11.8 µM (active); in [5], 12.6 µM (active); in test [6] it was 13.2 µM (active); in [7], 17.5 µM (active); in test [8] it was 1.11 µM (active). Moreover, the concentration at half-maximal activity (AC50) in test [9] is 3.48 µM (active); in [11], 9.84 µM (active); with CD38, CD38 (gene 952), 5.76 µM (active); with CD40, CD40 (gene 958) [12], 6.66 µM (active); with CD69, CD69 (gene 969), 4.1 µM (active); in [13], 7.6 µM (active). In [14], the half-maximal activity concentration (AC50) was 4.27 µM (active).

Take `O=C(O)c1ccccc1`: the outcome was “inactive” in test [1]; “inactive” in [2]; “inactive” in test [3]; “inactive” with CD40, CD40 (gene 958) [15]; “inactive” in [4]; “inactive” in test [5]. Moreover, the result in [6], in [7], in [8], in test [9], in test [10] and in test [16] was inactive. The outcome in test [11] was “inactive”; in the test with CD38, CD38 (gene 952) it was “inactive”; with CD40, CD40 (gene 958) [12], “inactive”; with CD69, CD69 (gene 969), “inactive”; in test [13] it was “inactive”; in test [14] it was “inactive”.

As to `CN(C)C(=O)Nc1ccc(Cl)c(Cl)c1`, the outcome is “inactive” in test [1]; “inactive” in test [2]; “inactive” in test [3]; “inactive” in the test with CD40, CD40 (gene 958) [15]; “inactive” in test [4]; “inactive” in test [5]. The outcome in test [6] was “inactive”; in test [7], “inactive”; in [9] it was “inactive”; in test [10], “inactive”; in [11] it was “inactive”; with CD38, CD38 (gene 952) it was “inactive”. The outcome was “inactive” with CD40, CD40 (gene 958) [12]; “inactive” with CD69, CD69 (gene 969); “inactive” in test [13]; “inactive” in [14]. Moreover, the AC50 in test [8] is 7.82 µM (active).

On to `CCCOC(=O)c1ccc(C(=O)OCCC)nc1`, for which the outcome in test [1] is “inactive”; in test [2], “inactive”; in test [3] it was “inactive”; with CD40, CD40 (gene 958) [15], “inactive”; in [4], “inactive”; in [5], “inactive”. The outcome in test [6] is “inactive”; in test [8], “inactive”; in test [9] it was “inactive”; in test [10] it was “inactive”; in test [11], “inactive”; with CD69, CD69 (gene 969), “inactive”. Further, the outcome in test [13] and in [14] was inactive. The AC50 is 1.84 µM (active) in test [7]; 0.624 µM (active) with CD38, CD38 (gene 952); 3.09 µM (active) with CD40, CD40 (gene 958) [12].
